Structures are written as SMILES. Inconclusive results are not listed. A call without a number means that no potency is given here. Active and inactive are the calls of the source. Calls follow the shape of the dose curve; as a rule, active = well fitted cell-killing curve with a large enough effect in the repeat runs; inconclusive = weak or mixed curves, or effect the other way; inactive = no such curve, though single readings can be large or run the other way.
Potency is read from the fitted curve at half-maximal effect.

This experiment is described as follows: qHTS assay to identify small molecule antagonists of the thyroid receptor (TR) signaling pathway - cell viability counter screen (AID 743064). Also: nearly all actives have a fitted effect of over 50% in size. Particulars: GH3.TRE-Luc viability, CellTiter-Fluor, 24 h; series mostly up to 70.3 µM. The source says:
National Center for Advancing Translational Sciences [NCATS]
NIH Chemical Genomics Center [NCGC]
U.S. Environmental Protection Agency [EPA]
National Institutes of Environmental Health Sciences [NIEHS]
National Toxicology Program [NTP]
U.S. Food and Drug Administration [FDA]
Thyroid receptor (TR), a nuclear hormone receptor, plays an important role in development, proliferation, differentiation, metabolism, brain function, and cardiovascular system. […] To profile the Tox21 10K compound library in TR signaling, a cell-based GH3-TRE-Luc assay (GH3.TRE-Luc cell line, developed by the laboratory of Dr. Albertinka J. Murk, Wageningen University) was used to measure the inhibition of TR. GH3 (rat pituitary tumor) cells stably expressing a TR activity sensor consisting of two TR response elements and a luciferase reporter gene. The cytotoxicity of the Tox21 compound library against the GH3.TRE-Luc cell line was tested in parallel by measuring the cell viability using CellTiter-Fluor assay (Promega, Madison, WI) in the same wells.
Tox21 Assay Protocol Summary:
GH3.TRE-Luc cells were dispensed at 1500 cells/4 uL/well into 1536-well white solid bottom plates using a Multidrop Combi dispenser (Thermo Fisher Scientific Inc., Waltham, MA). After the assay plates were incubated at 37 C for 4 hours, 23 nL of library compound or DMSO controls was transferred to the assay plates by a pintool station (Kalypsys, San Diego, CA), followed by addition of 1 ul of T3 (1 nM, final concentration in the wells) to stimulate TR transactivation. The assay plates were incubated at 37 C for 23.5 h, and then 1 uL of CellTiter-Fluor reagent (Promega, Madision, WI) of measuring cytotoxicity was added to each well using a Bioraptr Flying Reagent Dispenser (FRD) workstation (Beckman Coulter, Indianapolis, IN, USA). The plates were incubated at 37C and 5% CO2 for additional 30 min, and fluorescence intensity was measured by a ViewLux plate reader (PerkinElmer, Shelton, CT).
Turning to `Nc1ccc(S(=O)(=O)NC(=O)c2ccccc2)cc1`, the Potency result is “inactive”.

With `O=[Si]=O`, the Potency entry is “inactive”.

Turning to `CCCCCCCCCCCCCCCCI`, the Potency result is “inactive”.

With `CCCCC[Si](OCC)(OCC)OCC`, the Potency entry was “inactive”.

Consider `C[Si]1(C)N[Si](C)(C)N[Si](C)(C)N1`, for which the Potency entry is “inactive”.

For `Cc1ccccc1N1CCN(CCc2nnc3n2CCCC3)CC1`, the Potency entry is “inactive”.

Turning to `CCC(C)N` (stereo not given), the Potency entry is “inactive”.

For `C1CCN2C[C@@H]3C[C@@H](CN4CCCC[C@@H]34)[C@H]2C1`, the Potency entry is “inactive”.

In the case of `COc1ccc(N=Nc2cc(C)c(N=Nc3ccc(S(=O)(=O)O)cc3)cc2OC)cc1`, the Potency entry was “inactive”.

For `CCCCCCCCCCCCCC(=O)OC`, the Potency result was “inactive”.

Turning to `Cc1cccc(NC(=S)N(C)C)c1`, the Potency result is “inactive”.

As for `Cc1ncc([N+](=O)[O-])n1CC(O)CCl` (stereo not given), the Potency result was “inactive”.

On to `CCCCOC(=O)[C@@H](C)Oc1ccc(Oc2ccc(C(F)(F)F)cn2)cc1`, for which the Potency entry is “inactive”.

Consider `CCOC(=O)CCc1ccccc1`, for which the Potency result is “inactive”.

Regarding `COc1ccc(OC)c(NC(=O)CC(C)=O)c1`, the Potency result was “inactive”.

As for `CC(C)(c1ccc(Oc2ccc3c(c2)C(=O)OC3=O)cc1)c1ccc(Oc2ccc3c(c2)C(=O)OC3=O)cc1`, the Potency result was “inactive”.

As to `Cc1ccc2c(c1)c1c3n2CCNC3CCC1` (stereo not given), the Potency is 11.9 µM (active).

With `CC(=O)/C=C/c1ccco1`, the Potency result is “inactive”.

`CC(=O)Nc1ncc([N+](=O)[O-])s1`: the Potency entry was “inactive”.

Take `CCCCCCCCCCCCC1CO1` (stereo not given): the Potency result was “inactive”.

In the case of `CCNC(=O)NCCCOc1cccc(CN2CCCCC2)c1`, the Potency entry was “inactive”.

On to `O=C1c2ccccc2-c2ccccc21`, for which the Potency result was “inactive”.

Take `Cc1cc(C)cc([N+](=O)[O-])c1`: the Potency result is “inactive”.

Regarding `CCCCCC(=O)OCC`, the Potency entry is “inactive”.

In the case of `CC(Cl)COP(=O)(OCC(C)Cl)OCC(C)Cl` (stereo not given), the Potency entry is “inactive”.

For the compound `CCC1Nc2cc(Cl)c(S(N)(=O)=O)cc2S(=O)(=O)N1` (stereo not given), the Potency entry is “inactive”.

Regarding `O=c1[nH]c(=O)c2[nH]c(=O)[nH]c2[nH]1`, the Potency entry was “inactive”.

For `O=C1OC(=O)c2ccccc21`, the Potency entry was “inactive”.

Regarding `CC(C)c1ccccc1O`, the Potency entry was “inactive”.

Consider `Nc1ccnc(=O)[nH]1`, for which the Potency result is “inactive”.

On to `CC(=O)Nc1ccc(C)cc1`, for which the Potency entry was “inactive”.

`Cc1c(C(C)C)c(=O)n(-c2ccccc2)n1C`: the Potency result is “inactive”.

Consider `Cc1nc(C)nc(N2C[C@@H](C)N(c3ccnc([C@@H](C)O)n3)[C@@H](C)C2)n1`, for which the Potency entry is “inactive”.

On to `Cc1nc([N+](=O)[O-])cn1-c1ccc([N+](=O)[O-])cc1`, for which the Potency entry is “inactive”.

On to `N#CCCOCCOCCC#N`, for which the Potency result is “inactive”.

With `Nc1ccc(/C=C/c2ccc(N)cc2S(=O)(=O)O)c(S(=O)(=O)O)c1`, the Potency result was “inactive”.

As to `NS(=O)(=O)c1cc2c(cc1Cl)NC(CC1CCCC1)NS2(=O)=O` (stereo not given), the Potency entry is “inactive”.

As to `COc1cc2c(Nc3ccc(Br)cc3F)ncnc2cc1OCC1CCN(C)CC1`, the Potency is 4.73 µM (active).

Turning to `C=CCOC(=O)c1ccc(C(=O)OCC=C)c(C(=O)OCC=C)c1`, the Potency entry was “inactive”.

In the case of `NC(=O)C1(N2CCCCC2)CCN(CCCC(=O)c2ccc(F)cc2)CC1`, the Potency result was “inactive”.

These data come from PubChem BioAssay (Tox21).
